Source: PubChem BioAssay (National Center for Advancing Translational Sciences (NCATS))
MCF10A rerep: A quantitative high throughput screen for small molecules that induce DNA re-replication in MCF 10a normal breast cells. Potency, µM (highest dose often 46.1 µM), most hits filed as activators. MCF 10A DNA re-replication, Hoechst nuclear intensity, 48 h. actives 2.9% (n = 350,000). AID 624296, 2012; further: nearly all actives have a fitted effect of over 50% in size
DT40 TDP1 no CPT: qHTS for Inhibitors of human tyrosyl-DNA phosphodiesterase 1 (TDP1): qHTS in cells in absence of CPT; DT40 Tdp1-/- hTDP1 cells, no CPT, ATP luminescence, 48 h; AID 686978, 2013; actives 15% (n = 420,000); Potency, µM (highest dose often 46.2 µM), usual class: inhibitors; further: nearly all actives have a fitted effect of over 55% in size
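Compound effects on proliferation are scored in DT40 Tdp1-/-;hTDP1 cells in the absence of CPT. ATP levels (CellTiter-Glo luminescence) are recorded after a ≥48 hr, 37 °C incubation.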
BCR signal inh: qHTS Assay to Find Inhibitors of Chronic Active B-Cell Receptor Signaling; Potency, µM (highest dose often 46.1 µM), usual class: inhibitors; ABC-DLBCL IkBa-CBG/CBR reporter, luminescence ratio, 4 h; actives 0.05% (n = 340,000); active means well fitted inhibition curve with a large enough effect in the signal ratio, with a control signal flat, not every such curve was filed as active; inconclusive means small, poorly fitted or top-dose-only effect, or effect the other way, or a change in a side signal; the % refers to the signal ratio
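Compounds up to 46 uM were incubated four hours with TMD8 cells whose green CBG68 luciferase is fused to IkappaBalpha; red CBR luminescence normalised the signal, and concentration-effect curves were fitted to fusion, red and ratio data.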
TDP1 cell CPT: qHTS for Inhibitors of human tyrosyl-DNA phosphodiesterase 1 (TDP1): qHTS in cells in presence of CPT; chicken DT40 Tdp1-/-;hTDP1 cells + 20 nM CPT, ATP luminescence, 48 h; Potency, µM (doses to about 46.2 µM), hits mostly inhibitors; actives 12% (n = 420,000); further: nearly all actives have a fitted effect of over 55% in size
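Chicken DT40 Tdp1-/- cells complemented with human TDP1, 400 cells/well, exposed to compounds plus 20 nM camptothecin for at least 48 h at 37 C; viability read as ATP content by CellTiter-Glo luminescence.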
IL-1B inflam inh: qHTS for Inhibitors of Inflammasome Signaling: IL-1-beta AlphaLISA Primary Screen; activity change, % at 57.5 µM; THP-1 LPS/ATP IL-1B secretion, AlphaLISA, 16 h; active compounds read low; actives 4.7% (n = 360,000); AID 743279, 2014; in the data active means activity change below about -50%; inconclusive means mostly about -30% to -49%
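Secreted IL-1B measured by AlphaLISA bead assay after 16 h compound exposure of THP-1 cells; compounds (final up to 57.5 uM) added 1 h before LPS (250 ng/mL) and ATP (1.25 mM) stimulation; lower signal means less secretion.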
SW480 rerep: A quantitative high throughput screen for small molecules that induce DNA re-replication in SW480 colon adenocarcinoma cells; SW480 DNA re-replication, Hoechst DNA content imaging, 48 h; actives 1.8% (n = 340,000); Potency, µM (top dose mostly 46.1 µM), hits mostly activators; further: nearly all actives have a fitted effect of over 55% in size
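Treated cells incubate 48 hr (37 C, 5% CO2), are stained 40 min with Hoechst, and nuclear fluorescence is enumerated; a rise in nuclei with high DNA signal marks re-replication.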
Numbers stand for hits; 0 = inactive; ? = inconclusive; - = no result given; [ ] = another dose, or the depositor's remark. Shown are actives, neighbours in structure and some others; about 19% of the full set was active somewhere. Unless noted, the call rests on the fitted dose curve; in most records, active means well fitted curve in the direction sought with a large enough effect; inconclusive means small, poorly fitted or top-dose-only effect, or another doubt; inactive means no such curve, though single readings can be large; an effect the other way counts as inactive or inconclusive.

SMILES	MCF10A rerep	DT40 TDP1 no CPT	BCR signal inh	TDP1 cell CPT	IL-1B inflam inh	SW480 rerep
CCOc1c(CNCCNC(=O)c2nonc2N)cccc1OC	0	0	0	?	0	0
COc1cc(NC(=O)NC(C)c2c(-n3cccc3)sc3c2CCN(C)C3)cc(OC)c1 (configuration not stated)	-	23µM	?	23µM	-	-
O=C(Cn1nc(Cc2cccnc2)c2ccccc2c1=O)Nc1ccc(F)c(Cl)c1	-	16.4µM	-	0	-	-
CC(=O)c1ccsc1-c1c(C)cc2oc(=O)cc(-c3ccccc3)c2c1C	?	?	?	?	0	0
c1ccc([C@H]2CNCCN2CCc2cccc3ccccc23)cc1	0	21µM	?	?	0	?
CC1CN(C)C(C)c2c1oc1ccc(N)cc21 (configuration not stated)	0	10.3µM	0	?	0	0
CC1(C2CC2)NC(=O)N(CC(=O)N2CCN(c3ccccc3)CC2)C1=O (configuration not stated)	0	0	?	0	?	0
Cc1ccc(OCC(=O)c2c(O)c3ccccc3oc2=O)cc1C	0	15µM	?	?	0	0
Cc1cc(C(=O)NCc2nc(-c3ccccc3NC(=O)C3CCCO3)oc2C)nc(C)n1 (configuration not stated)	-	0	-	0	-	-
O=C(CNC(=O)/C=C/c1ccco1)N=Nc1c(O)[nH]c2ccccc12	0	0	0	0	0	0
Cc1cccc(CCNC(=O)c2cccc3c2C(=O)N(C2CCCCC2)C3)c1	?	0	?	?	-66	0
O=C1CC(c2ccccc2)Oc2ccccc21 (configuration not stated)	0	?	-	?	?	0
CN1CCC(=C2c3ccccc3CCc3cccnc32)CC1	-	0	-	0	-	-
O=C1CSc2ccc(C(=O)N3CCCCC3)cc2N1	-	?	-	0	0	-
COc1ccc(CN(C)C(C)C(=O)Nc2ccc(S(=O)(=O)N3CCCCC3)cc2)c(OC)c1 (configuration not stated)	18µM	?	0	?	?	?
CCCCN(C)C(=O)C1CCCN(S(=O)(=O)c2ccc3c(c2)CC(C)N3C(=O)C2CC2)C1 (configuration not stated)	0	?	0	?	0	?
COc1cc(C(O)c2nc(-c3cccc(C#N)c3)cs2)ccc1F (configuration not stated)	-	?	-	?	0	-
O=C(CSc1n[nH]c(-c2ccncc2)n1)Nc1ccc(F)cc1	0	0	0	0	0	0
CC1(Cc2cc(Cl)ccc2C(F)(F)F)C(=O)Nc2ccc(OC(F)(F)F)cc21 (configuration not stated)	-	13µM	-	23.1µM	0	-
CCOC(=O)N1CCN(CC(O)COC2CC(C)CCC2C(C)C)CC1 (configuration not stated)	?	?	?	?	0	0
COc1cc(/C=C(\C#N)c2nc3ccccc3[nH]2)cc(Cl)c1OCc1ccccc1Cl	-	18.4µM	-	7.31µM	-	-
O=C(Nc1cccc(F)c1)c1ccc(-c2ccccc2Cl)o1	0	16µM	?	?	0	0
COc1ccccc1C(=O)Nc1c(C(=O)NC(C)(C)C)oc2ccccc12	-	23µM	-	?	-	-
COc1ccccc1N(Cc1ccccc1)S(=O)(=O)c1cccc(C(=O)N2CCCCC2)c1	?	18µM	0	?	-58	0
CCOC(=O)N1CCN(C(=O)/C(=C\c2ccc(SC)cc2)NC(=O)c2ccccc2)CC1	0	0	0	0	0	0
SMILES	MCF10A rerep	DT40 TDP1 no CPT	BCR signal inh	TDP1 cell CPT	IL-1B inflam inh	SW480 rerep
CCSc1nnc(NC(=O)c2csc3c2CCC(C)C3)s1 (configuration not stated)	0	?	0	18.4µM	0	0
Cc1ccc2scc(CN3CCCC3)c2c1	0	0	-	0	0	0
CCOC(=O)c1cc2c(C)n(-c3ccc(C)cc3)c(C)c2ccc1=O	0	8.2µM	?	14.6µM	-66.3	?
CCOC(=O)C1=CCN(S(=O)(=O)c2ccccc2F)C1c1ccc(Cl)c(Cl)c1 (configuration not stated)	-	?	-	?	0	-
COc1ccc(C2(O)CN(c3ccccc3)C3=[N+]2CCS3)cc1OC (configuration not stated)	?	0	0	0	0	0
CCCCN(CC)c1nc(-c2ccncc2)nc2ccccc12	?	?	?	16µM	0	?
CCc1cc2c(Sc3nc4ccccc4s3)ncnc2s1	?	9.2µM	?	5.2µM	?	?
COc1cc(OC)c(NC(=O)NC(C)c2c(-n3cccc3)sc(C)c2C)cc1Cl (configuration not stated)	-	0	-	0	-	-
CC(C)(C)[C@H]1CCC(=O)N([C@H](CSc2ccccc2)Cc2ccccc2)CC1	0	?	0	23µM	0	0
Cc1ccc(Cn2nnc3c(=O)[nH]c(C4CCN(S(=O)(=O)c5cc(C)ccc5C)CC4)nc32)cc1	?	23µM	0	?	0	0[9.22 µM]
CC(=O)n1cc(CO)c2ccccc21	0	0	0	0	0	0
C=CCN1C(c2ccc(Br)cc2)=CS/C1=C(/C#N)c1nnc(N2CCOCC2)n1-c1ccccc1	0	8.2µM	0	7.3µM	0	?
COc1cc(-c2ccc(C)cc2)cc2c1OCCN(C(=O)CCn1ccc(C)n1)C2	-	?	-	0[9.04 µM]	-	-
CCCCn1nnnc1C(c1cc2ccccc2o1)N(CCN(C)C)Cc1ccccc1 (configuration not stated)	-	16.4µM	-	25.9µM	?	-
CCOc1ccc(CCNC(=O)CCCn2nc(C)c3sc4ccccc4c3c2=O)cc1OCC	-	18.4µM	-	23.1µM	-	-
Cc1cccc(NC(=O)N2CCN3CCCCC3C2)c1C (configuration not stated)	-	0	-	0	-	-
CC1CCC(C(C)C)C(OCC(O)CNC(C)c2ccccc2)C1 (configuration not stated)	16.4µM	14.6µM	?	?	-107.9	0
COCCNC(=O)Cc1c(C)c2cc3c(cc2oc1=O)OC(C)(C)CC3	0	?	?	?	0	0
CCc1nc(SCC(=O)Nc2ccc(F)cc2F)c2c(=O)n(C)c(=O)n(C)c2n1	0	?	0	?	0	0
COc1ccc(NC(=O)N(C)C[C@H]2OCCCC[C@@H](C)Oc3ccc(NC(=O)c4ccccc4)cc3C(=O)N([C@H](C)CO)C[C@@H]2C)cc1	-	20.6µM	-	?	-	-
Cc1cccnc1NC(=O)c1ccc(Cl)c(S(=O)(=O)N2CCCCC2)c1	0	0	0	0	0	0
Cc1ccc(C)c(C(=O)COC(=O)c2ccccc2N2C(=O)C3C4CCC(C4)C3C2=O)c1 (configuration not stated)	0	21µM	0	21µM	0	0
COc1cc(C(C)=O)ccc1OCC(=O)Nc1ccc(S(=O)(=O)N2CCCCC2)cc1	-	0.46µM	-	0	0	-
Cc1ccccc1OCC(=O)NCC(=O)N/N=C/c1ccc(Br)o1	0	?	0	0	0	?
COCCNC(=O)Cn1c(=O)n(CCCC(=O)NCc2ccc3c(c2)OCO3)c(=O)c2sccc21	0	0	0	0	0	0
CC1(C)OC(=O)C2=C(C[C@@H](C3CCCCC3)O[C@H]2c2ccc(Cl)cc2)O1	-	?	-	?	0	-
COc1ccc(Cc2c(-c3ccccc3)nc3c4ccccc4ccn23)c(C)c1	-	15µM	-	?	0	-
COc1ccc(C=O)c(-c2c(-c3ccccc3OC)sc3ccccc23)c1	-	?	-	?	0	-
